PubChem BioAssay (NCI)
The panel holds about 83,000 compounds, 20% with a hit somewhere; the sample as a whole holds those more often.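 The test compound was applied at a single concentration to cells in 96-well plates for 48 hours, and percent growth was recorded.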 Values without a mark were called inactive. Active and inactive are the calls of the source. How the source made its calls: active means growth percent below 10; inactive means the rest.

System: BT-549 breast
Assay: NCI-60 one-dose screen, 48 h (100 = growth as untreated, 0 = no growth, -100 = all killed)
Settings: 10 µM unless noted

Structure (SMILES) | growth
CC(=O)Oc1c2c(nc3c1c1ccccc1n3Cc1ccccc1)-c1ccccc1C2 | 104%
C/C(=C\c1cnc(C)s1)[C@@H]1C[C@@H]2O[C@@H]2CCC[C@H](C)[C@H](O)[C@@H](C)C(=O)C(C)(C)[C@@H](O)CC(=O)O1 | 39.4%
OCCNc1nc(NCCO)nc(Nc2ccc(C3=NN(c4cc(Cl)cc(Cl)c4)C(c4ccc(C(F)(F)F)cc4)C3)cc2)n1 (configuration not stated) | 60.8%
CCOCCc1c(O)nc(SC)[nH]c1=O | 110%
CN(C)[C@@H]1C(=O)C(C(N)=O)=C(O)[C@@]2(O)C(=O)C3=C(O)c4c(O)cc(CN5CCc6ccccc6C5)c(Cl)c4C[C@H]3C[C@@H]12 | -83.3% (active)
CCCCn1c(=O)c(/C=C/C(=O)/C=C/c2cc3ccccc3n(CCCC)c2=O)cc2ccccc21 | -54.5% (active)
CCOC(=O)c1c(C)nc2c(c1N)CC(=O)N2CCc1ccccc1 | -17.1% (active)
C#CCOC(=O)[C@]1(C)CCC[C@]2(C)[C@H]3C[C@H]4C(C(C)C)=C[C@]3(CC[C@H]21)[C@@H]1C(=O)CCC(=O)[C@@H]14 | 91.7%
C/C(=N/Nc1nc2ccccc2n1C)c1ccccn1 | 13.5%
C#C[C@@]1(O)[C@@H](CO)O[C@@H](n2cc(-c3ccco3)c3c(N)ncnc32)[C@@H]1O | 58.5%
CC(=O)c1ccc(NC(=O)CSc2nnc(-c3cc(-c4ccc(Cl)cc4)nc4ccccc34)o2)cc1 | 79.7%
N#Cc1ccc(Oc2ccc3ccc(=O)oc3c2)cc1 | 110%
C=C(C)[C@@H]1CC[C@]2(C(=O)O)CC[C@]3(C)[C@H](CC[C@@H]4[C@@]5(C)C[C@@H](CC#Cc6ccc(Cl)cc6)C(=O)C(C)(C)[C@@H]5CC[C@]43C)[C@@H]12 | 46.5%
CN1CCN(S(=O)(=O)O[C@@H]2C(=O)N(c3cc4c5ccccc5ccc4c4ccccc34)[C@H]2c2ccc(F)cn2)CC1 | 95.8%
Cc1cc(C)c2nc(Nc3nc(C)c(C)c(=O)[nH]3)nc(C)c2c1 | 9.69% (active)
COC(=O)c1nc(-c2ccccc2)oc1S(=O)(=O)n1nc(C)cc1N | 69.8%
COc1ccc2cc(/C=C3\N=C(c4cc(OC)c(OC)c(OC)c4)OC3=O)c(OC)nc2c1 | 104%
O=C(CSC(=S)N1CCCCC1)Nc1ccccc1 | 101%
COc1cc(NC(=O)c2cc(O)c(C/C=C(\C)CCC=C(C)C)c(O)c2)cc2c1O[C@]1(C)CC[C@@H](O)C(C)(C)[C@H]1C2 | 0.27% (active)

Structure (SMILES) | growth
CCN1CCC[C@H]1c1cc(O)c2c(c1OC)C[C@H]1C[C@H]3[C@H](N)C(=O)C(C(N)=O)=C(O)[C@@]3(O)C(=O)C1=C2O | -3.73% (active)
O=c1c2ccccc2oc2ccc(OCCCCCCN3CCCCCC3)cc12 | 60.5%
NCCN1CCNCC1 | 130%
C=C(C)[C@@H]1CC[C@]2(C(=O)OCCOCCOCC[P+](c3ccccc3)(c3ccccc3)c3ccccc3)CC[C@]3(C)[C@H](CC[C@@H]4[C@@]5(C)CC[C@H](C)C(C)(C)[C@@H]5CC[C@]43C)[C@@H]12 | -93% (active)
O=C1CCC23OC(C(O)c4ccccc4N12)C1C(Br)=NOC13 (configuration not stated) | 102%
CCOC(=O)c1c(C)nc2c(c1N)/C(=C/c1ccccn1)C(=O)N2Cc1ccccc1 | 15.9%
C[C@H]1[C@H](C)CC[C@]2(C(=O)OCCCC[P+](c3ccccc3)(c3ccccc3)c3ccccc3)CC[C@]3(C)C(=CC[C@@H]4[C@@]5(C)CC[C@H](OC(=O)C(Cl)Cl)C(C)(C)[C@@H]5CC[C@]43C)[C@H]12 | -87.1% (active)
C=C1C(=O)O[C@H]2[C@H]1CC/C(COC(=O)n1ccnc1)=C\CC[C@@]1(C)O[C@@H]21 | 94.8%
CCOCc1cc(C(C)(C)C)ccc1O | 104%
COC(=O)c1ccc2c(c1)NC(=O)[C@@H]1CCCN21 | 87.2%
O=C(Nc1cccc(-c2cccc(F)c2)c1)C1CCN(Cc2cccc3cccnc23)CC1 | 76.3%
CCCCn1c(=O)c(/C=C/C(=O)/C=C/c2ccc(O)c(OC)c2)cc2ccc(Cl)cc21 | 11.4%
N#Cc1ccc(C2C3=C(CCCC3=O)OC3=C2C(=O)c2ccccc2C3=O)cc1 (configuration not stated) | 91.9%
COc1cc(-c2csc(NC(=O)Nc3ccc(C(F)(F)F)cc3)n2)cc(OC)c1OC | -8.1% (active)
Cc1c(Cl)cccc1NC(=O)c1sc2nc3c(cc2c1N)COCC3 | 49.6%
CCN(CC)CC#CCOC(=O)[C@]1(C)CCC[C@]2(C)[C@H]3C[C@H]4C(C(C)C)=C[C@]3(CC[C@H]21)[C@@H]1C(=O)CCC(=O)[C@@H]14 | 63.7%
CC(C)(C)c1nn(-c2ccccc2)c2c1COCN2Cc1ccc(Cl)cc1 | 122%
O=C(Nc1nc2ccc(C(F)(F)F)cc2s1)c1cc(Cl)ccc1O | -8.57% (active)
